Test results from PubChem BioAssay AID602346 (Broad Institute, 2012).
In all, about 340,000 compounds went through this assay and about 1,200 (0.35%) were called active. Rule as the data show it: active = inhibition above about 50% (passing the limit was not always enough); inconclusive = no clear call, values can overlap the other calls; inactive = below about 31%. Only a selection was taken, and actives are over-represented in it overall.

assay: HIV Vif self-association inhibitors, primary screen, imaging, HEK293T, single point (AID 602346); settings: HEK293T cells, Vif self-association by quenched fluorescence, 24 h, at 7.49 µM, stronger effect = higher value

Row | Structure (SMILES) | inhibition
1 | O=C(NCc1cccnc1)c1cc(C2CCCCN2C(=O)CCc2ccccc2)on1 (centres undefined) | -0.0335% (inactive)
2 | CC1(C(=O)Nc2cccc3cccnc23)CCN1C(=O)CCC1CCCC1 (centres undefined) | -1.65% (inactive)
3 | Cc1ccc(C(=O)N/C(=C\c2ccc(F)cc2)C(=O)NCCN2CCOCC2)cc1 | 4.18% (inactive)
4 | COc1ccc(C(=O)NCc2nnc(SCC(=O)Nc3cccc(OC)c3)o2)cc1 | 19% (inactive)
5 | O=CNc1cc(-c2ccc(C(=O)N3CCOCC3)cc2)cn2c(-c3ccc(F)cc3)cnc12 | 6.34% (inactive)
6 | CCC(CO)Oc1cc(NC(=O)c2cccc(F)c2)c2ncn(C(C)C)c2c1 (centres undefined) | -4.4% (inactive)
7 | COc1ccc(-c2cc(C(F)(F)F)nc(S(C)(=O)=O)n2)cc1OC | 90.1% (active)
8 | O=C(Nc1ccc2oc(-c3ccc4ccccc4c3)nc2c1)c1cccs1 | 52.2% (active)
9 | CC(=O)Nc1cc(-c2ccc(N3CCN(C)CC3)cc2)cn2c(-c3ccc(F)cc3)cnc12 | -22.4% (inactive)
10 | COc1ccc(C(C)(O)c2nc(-c3cc(F)cc(F)c3)cs2)cc1 (centres undefined) | -4.33% (inactive)
11 | CCOC(=O)C(=Cc1ccccc1)C(=O)c1ccccc1 | -5.2% (inactive)
12 | Cc1ccc(C(=O)Nc2nc3ccc(Cl)cc3s2)o1 | -31.1% (inactive)
13 | COc1ccc(CNC(=O)c2ccc(-c3cccnc3)c3ccoc23)cc1OC | -16.6% (inactive)
14 | COc1cccc(CNc2nc3cc(-c4csc5ccccc45)sc3c(=O)n2C)c1 | -4.94% (inactive)
15 | C#CCN(C[C@@H]1[C@@H](OC(=O)NC2CC2)[C@@H](OC(=O)NC2CC2)Cn2c(=O)ccc(=O)n21)S(=O)(=O)c1ccc(C)cc1 | -0.284% (inactive)
16 | CC(C)Oc1cc(F)ccc1-c1cc(C(=O)Nc2cccc(Cl)c2)[nH]n1 | -9.5% (inactive)
17 | CCN(CC)CCN(C(=O)c1ccc2c(c1)CCCC2)c1nc2c(OC)cccc2s1 | -7.26% (inactive)
18 | Cc1ccc(O)c(CNc2nc3ccccc3[nH]2)c1 | -2.01% (inactive)
19 | Cc1cc(C)c2c(-c3ccc(F)cc3)c(C#N)c(=O)n(C)c2n1 | 54.6% (active)
20 | NC(=S)NN=Cc1ccc(OC(=O)COc2cc(Cl)c(Cl)cc2Cl)cn1 | 4.39% (inactive)
21 | Cc1cccc(C)c1Cn1c(C)c(C(=O)NCc2cccc(Cl)c2)sc1=O | -0.663% (inactive)

Row | Structure (SMILES) | inhibition
22 | COc1cccc(-c2cnc3c(NC(C)=O)cc(-c4cccc(NC(C)=O)c4)cn23)c1 | -4.77% (inactive)
23 | CC(C)OC(=O)c1ccc(NCc2cc(O)ccc2O)cc1Cl | 55.2% (active)
24 | Cc1ccc(C(=O)NC(=S)NCCN2CCOCC2)cc1 | 50.2% (active)
25 | O=C(NC(c1ccc(Cl)cc1)c1cnccn1)C1CCN(Cc2ccc(Cl)cc2)CC1 (centres undefined) | 26.5% (inactive)
26 | O=c1[nH]c2ccccc2n1C1CCN(CCOc2ccccc2)CC1 | -4.07% (inactive)
27 | COc1ccc(NC(=O)C2=C(C)NC(=O)NC2c2ccccc2[N+](=O)[O-])cc1 (centres undefined) | -2.26% (inactive)
28 | Cc1ccccc1C1=NC(C(F)(F)F)(C(F)(F)F)c2c(n(-c3ccc(F)cc3)c(=O)[nH]c2=O)N1 | -7.19% (inactive)
29 | O=C(NC(c1ccc(-c2ccccc2)cc1)c1cnccn1)C1CCN(CCOc2ccc(Cl)cc2Cl)CC1 (centres undefined) | 4.85% (inactive)
30 | CC1(C(=O)NCc2ccc(F)c(F)c2)Cc2c(-c3ccc4c(c3)OCO4)ccnc2O1 (centres undefined) | -5.82% (inactive)
31 | Cc1ccc(CCC(=O)Nc2ncc(Cc3cc(Cl)ccc3Cl)s2)o1 | 144% (active)
32 | O=C1[C@H]2[C@@H](c3ccc(C(F)(F)F)cc3)N[C@]3(CCCN(Cc4ccc(Br)cc4)C3=O)[C@H]2C(=O)N1Cc1ccccc1 | 1.02% (inactive)
33 | NS(=O)(=O)c1cccc(NC(=O)COC(=O)/C=C/c2ccco2)c1 | 40.9% (inactive)
34 | C[C@@H]1CN([C@H](C)CO)S(=O)(=O)c2ccc(C#C[C@@H](C)O)cc2O[C@@H]1CN(C)Cc1ccc(-c2ccccc2)cc1 | -0.002% (inactive)
35 | CCOC(=O)C1CCCN(C(=O)c2cc(-c3cccs3)oc2C)CC1 (centres undefined) | -8.46% (inactive)
36 | O=C1[C@H]2[C@@H](c3ccc(C(F)(F)F)cc3)N[C@]3(CCCN(Cc4ccc(Cl)cc4)C3=O)[C@H]2C(=O)N1Cc1ccccc1 | 2.09% (inactive)
37 | NC(c1csc(NC(=O)Nc2cccc(C(F)(F)F)c2)n1)C1CCCCC1 (centres undefined) | -1.56% (inactive)
38 | C=C(C)C(=O)O[C@H]1C/C(C)=C\C(=O)/C=C(\C)[C@H](O)[C@@H]2OC(=O)C(=C)[C@@H]21 | 136% (active)
39 | O=C(/C=C\c1cn(-c2ccccc2)nc1-c1cccs1)N1CCOCC1 | 87.7% (active)
40 | CCOC(=O)c1ccccc1NC(=O)COC(=O)C(Cc1c[nH]c2ccccc12)NC(C)=O (centres undefined) | 1.23% (inactive)
41 | O=C(NCc1nnnn1-c1ccc(Cl)cc1)c1ccc([N+](=O)[O-])o1 | 6.82% (inactive)
42 | Cc1ccc(C)c(S(=O)(=O)Nc2cccc(-n3cnnn3)c2)c1 | 69.3% (active)

Row | Structure (SMILES) | inhibition
43 | CC(=O)N(CC(O)CO)c1c(I)c(C(=O)NCC(O)CO)c(I)c(C(=O)NCC(O)CO)c1I (centres undefined) | 62% (active)
44 | Oc1cccc2cc(-c3ccncc3)cnc12 | 11.1% (inactive)
45 | NC(c1ccccc1)c1csc(NC(=O)Nc2cccc(C(F)(F)F)c2)n1 (centres undefined) | 4.85% (inactive)
46 | O=S(=O)(Nc1cccc(-n2cnnn2)c1)c1cnc(Cl)c(Cl)c1 | -0.268% (inactive)
47 | CC[C@@H]1Cc2cc(O)ccc2C2=C1c1ccc(O)cc1C[C@H]2CC | 85.1% (active)
48 | CC1(C(=O)Nc2cccc(Oc3ccccc3)c2)CCN1Cc1ccccc1Cl (centres undefined) | 1.11% (inactive)
49 | COc1ccc(C(CNC(=O)COc2ccc([N+](=O)[O-])cc2)N2CCCCC2)cc1 (centres undefined) | 3.74% (inactive)
50 | Cc1ccc(C)c(N2CCN(S(=O)(=O)c3ccc4c(c3)oc(=O)n4C)CC2)c1 | -13.1% (inactive)
51 | OC[C@@H]1CN(Cc2ccncc2)C[C@H](n2cnc3c(N4CCN(c5ccccc5)CC4)ncnc32)O1 | -25.2% (inactive)
52 | O=C(NCCN1CCOCC1)c1ccccc1N1C(=O)[C@@H]2Cc3c([nH]c4ccccc34)C(c3cccc(Cl)c3)N2C1=O (some centres undefined) | 2.4% (inactive)
53 | COc1ccc(Br)c(Cn2c(C)c(C(=O)NCc3cccs3)sc2=O)c1 | 1.02% (inactive)
54 | CC(OC(=O)c1ccc(Cl)cc1O)C(=O)NCCC1=CCCCC1 (centres undefined) | 11.7% (inactive)
55 | O=C(Nc1ccc2oc(-c3ccccc3F)nc2c1)c1ccco1 | 4.71% (inactive)
56 | O=C(c1ccco1)N1CCN(CCOc2ccccc2)CC1 | 3.05% (inactive)
57 | COc1ccc(C2CC(c3ccc([N+](=O)[O-])cc3)=NN2C(C)=O)cc1 (centres undefined) | 1.95% (inactive)
58 | COc1ccc(OC)c(C(=O)NC2CCCc3c2cnn3-c2cc(C)cc(C)c2)c1 (centres undefined) | -9.82% (inactive)
59 | COc1cccc(-n2c(SCC(=O)c3c[nH]c4ccccc34)nc3ccccc3c2=O)c1 | -2.01% (inactive)
60 | COc1ccc(-c2ccc(Nc3ccc(S(=O)(=O)N4CCCC4)cc3)nn2)cc1OC | -7.98% (inactive)
61 | CC(C)Oc1ccc(CN2CCC2(C)C(=O)NCc2ccc(C(F)(F)F)cc2)cc1 (centres undefined) | -4.01% (inactive)
62 | CCN(CC)C(=O)C1=C(C)N(Cc2ccc(C(C)(C)C)cc2)C(=O)C(CC(=O)NCc2cccc3ccccc23)C1 (centres undefined) | -1.52% (inactive)
63 | CCN1C(=O)c2cccc3c(S(=O)(=O)Nc4ccccc4O)ccc1c23 | 112% (active)

Row | Structure (SMILES) | inhibition
64 | O=C(COC(=O)c1ccc(O)cc1)Nc1nccs1 | 2.05% (inactive)
65 | CN(c1ccccc1)S(=O)(=O)c1cc(C(=O)Nc2nc3ccccc3[nH]2)ccc1Cl | -13.9% (inactive)
66 | COc1ccc(NC2CCCN(C(=O)c3ccccc3-c3ncc[nH]3)C2)cc1 (centres undefined) | 10.8% (inactive)
67 | CC(=O)c1ccc(Nc2nc(C(N)c3ccccc3)cs2)cc1 (centres undefined) | -5.96% (inactive)
68 | CC(C)OCCCNc1ncnc2c1[nH]c1ccc(F)cc12 | 65.5% (active)
69 | CCOC(=O)C1CCCN(C(=O)c2ccc(C)c(F)c2)CC1 (centres undefined) | -7.05% (inactive)
70 | C[C@H]([C@@H](O)[C@@H](O)[C@@H](C)C(C)(C)C)[C@H]1CC[C@H]2C3CC[C@H]4C[C@H](OS(=O)(=O)O)[C@@H](OS(=O)(=O)O)C[C@]4(C)[C@H]3CC[C@]12C (some centres undefined) | 9.95% (inactive)
71 | Cc1ccc(Cn2c(C)c(C(=O)NCc3ccccc3C(F)(F)F)sc2=O)cc1 | 4.56% (inactive)
72 | CC1CCN(CC(=O)Nc2nccs2)CC1 | 50.9% (active)
73 | N#Cc1cc([N+](=O)[O-])ccc1Oc1cccc(/C=N/NC(=O)c2ccc(Cl)cc2)c1 | -18.6% (inactive)
74 | C[C@@H]1CCCCO[C@H](CN(C)Cc2ccccc2)[C@@H](C)CN([C@H](C)CO)C(=O)c2cc(NS(=O)(=O)c3ccc(Cl)cc3)ccc2O1 | 8.14% (inactive)
75 | Cc1ccc(C(NC(=O)C2CCN(CCOc3ccc(Cl)cc3Cl)CC2)c2ccccn2)cc1 (centres undefined) | 4.63% (inactive)
76 | CN(C)C(=O)CCc1ccc2c3c([nH]c2c1)[C@]1(CCc2ccccc2)[C@@H](C(=O)N2CCCCC2)C[C@H](CC(=O)NCCC2=CCCCC2)C(=O)N1CC3 | 2.36% (inactive)
77 | CCCc1ccc(OCc2ccc(C(=O)N/N=C/c3cccc([N+](=O)[O-])c3)o2)c(OC)c1 | 53.7% (active)
78 | Cc1cc(=O)oc2c3c(cc(OCC(=O)NCC(O)c4ccccc4)c12)OC(C)(C)CC3 (centres undefined) | -17% (inactive)
79 | O=C(NCc1cccnc1)c1ccccc1NC(=O)c1c(F)cccc1F | -6.43% (inactive)
80 | O[C@H]1C[C@H](c2ccc(Cl)cc2)N(Cc2cccs2)C[C@@H]1n1cc(C2CC2)nn1 | -12.7% (inactive)
81 | NS(=O)(=O)c1ccc(-c2ccc(/C=C3\SC(=O)NC3=O)o2)cc1 | 55.8% (active)
82 | Cc1nc2c(OCc3ccc(Cl)cc3)cccn2c1N(C)Cc1cccs1 | -12.4% (inactive)
83 | CCc1ccc(OCC(=O)NCC(c2ccc(Cl)cc2)N2CCCCC2)cc1 (centres undefined) | 58.2% (active)
84 | O=C(OC12CC3CC(CC(C3)C1)C2)c1ccc(NCc2cc(O)ccc2O)cc1 | 8.83% (inactive)
